Only some compounds are listed: those with a hit (about 3.8% of all), similar ones and a draw of the others.
pPAFAH inh: pPAFAH (human) enzyme inhibition; Q13093; recombinant pPAFAH, FP-rhodamine probe fluorescence polarization; inhibition, % at 3.39 µM; 330,000 tested, 1.5% active;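 active = inhibition above the mean inhibition across the screen plus 3 SD, cut at about 25% in these data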;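 note: inhibitors block binding of the rhodamine activity-based probe so polarization drops; 0% = enzyme with DMSO and 100% = wells lacking pPAFAH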
PAFAH1B2 FP inh: blocks human PAF acetylhydrolase 1b catalytic subunit 2 | P68402 | inhibition, % at 3.39 µM | recombinant PAFAH1B2, FP-rhodamine activity probe, fluorescence polarization | 340,000 tested, 1.2% active;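 active = inhibition above the mean of all tested compounds plus 3 SD, cut at about 24% in these data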;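 note: 0% = enzyme with DMSO and 100% = wells lacking PAFAH1B2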
Target sequence (P68402 whole entry, looked up): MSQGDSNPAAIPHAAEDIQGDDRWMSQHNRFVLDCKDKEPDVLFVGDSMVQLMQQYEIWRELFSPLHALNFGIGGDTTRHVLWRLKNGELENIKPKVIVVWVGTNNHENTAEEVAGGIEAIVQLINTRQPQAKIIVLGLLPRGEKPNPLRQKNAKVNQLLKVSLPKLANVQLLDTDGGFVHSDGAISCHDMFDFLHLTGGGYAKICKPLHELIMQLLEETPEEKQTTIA
PAFAH1B3 FP inh: blocks human PAF acetylhydrolase 1B catalytic subunit 3; recombinant PAFAH1B3, FP-rhodamine probe, fluorescence polarization; inhibition, % at 3.39 µM; 340,000 tested, 0.28% active;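 active = inhibition above the screen-wide average of all tested compounds plus 3 SD, cut at about 25% in these data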;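 note: 0% = enzyme with DMSO only and 100% = wells lacking PAFAH1B3 protein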
Target sequence (Q15102 whole entry, looked up): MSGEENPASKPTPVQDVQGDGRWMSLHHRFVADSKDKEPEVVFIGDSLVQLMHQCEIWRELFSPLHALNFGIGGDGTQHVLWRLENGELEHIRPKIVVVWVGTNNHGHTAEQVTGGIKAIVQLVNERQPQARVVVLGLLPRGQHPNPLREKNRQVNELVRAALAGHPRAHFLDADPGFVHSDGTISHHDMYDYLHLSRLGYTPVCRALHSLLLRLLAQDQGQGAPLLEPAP
PAFAH2 inh: PAFAH2 (human) inhibition; inhibition, % at 3.39 µM; recombinant PAFAH2, FP-rhodamine activity probe, fluorescence polarization; Q99487; AID 492956; 340,000 tested, 0.99% active;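 active = inhibition above the mean over all tested compounds plus 3 SD, cut at about 30% in these data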;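 note: inhibitors block probe labeling of enzyme so polarization drops; 0% = enzyme with DMSO and 100% = wells lacking PAFAH2 protein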
M18AAP inhibitor: blocks P. falciparum M18 aspartyl aminopeptidase | recombinant PfM18AAP, H-Glu-NHMec fluorogenic cleavage | inhibition, % at 7.35 µM | 290,000 tested, 1.2% active | AID 1822;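 active = inhibition above the campaign mean inhibition over all tested compounds plus 3 SD, cut at about 28% in these data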;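 note: 0% = plate median of test compound wells and 100% = 2 mM ZnCl2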
Pemphigus Ab inh: human desmoglein-3 autoantibody binding inhibition; P32926; DSG3-coupled beads, scFv-anti-DSG3-GFP binding, flow cytometry; active compounds read low; binding (percent of control), % at 10 µM; 310,000 tested, 0.48% active;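 active = binding more than 3 SD below its plate's average and above zero; inconclusive = below that plate limit but binding exactly zero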;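 note: hits lower antibody fragment binding to DSG3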
* = called active by the depositor; ? = inconclusive; / = no result given.

SMILES	pPAFAH inh	PAFAH1B2 FP inh	PAFAH1B3 FP inh	PAFAH2 inh	M18AAP inhibitor	Pemphigus Ab inh
O=C(COC(=O)CCc1c[nH]c2ccccc12)Nc1ccc([N+](=O)[O-])cc1	15	2	2	-1	-16	101
O=C(O)CN1C(=O)/C(=C\c2cccc(OCc3ccc(F)cc3)c2)SC1=S	/	28*	15	5	-6	101
COc1ccc(/C=N/NC(=O)c2ccc(COc3cccc4cccnc34)cc2)cc1OC	-3	2	-2	-15	-6	5.2*
COc1ccccc1NS(=O)(=O)c1ccc(O)c(NC(=S)NCC2CCCO2)c1 (stereo unspecified)	4	-5	7	1	12	97
Nc1nonc1-n1nnc(C(=O)N/N=C/c2cc(Cl)ccc2O)c1CN1CCCCCC1	7	5	10	-4	/	/
COC(=O)C1=C(CSc2nc3c(cc2C#N)CN(C)CC3)OC(N)=C(C#N)C1c1ccc(F)cc1 (stereo unspecified)	26*	10	16	13	24	131
Nc1ccc2c(c1)C1(CCC2)NC(=O)NC1=O (stereo unspecified)	/	/	/	/	/	105
Cc1c(C)c(C)c(C(=O)c2ccc(NC(=O)c3ccccc3C(=O)O)cc2)c(C)c1C	-1	109*	141*	167*	-1	96
Cc1ccc(Oc2ccc(OCC(=O)OC3CCS(=O)(=O)C3)cc2)cc1 (stereo unspecified)	31*	/	/	/	-1	/
O=C(c1ccccc1)N1CCN(CC(O)COCC2CC=CCC2)CC1 (stereo unspecified)	2	5	2	-5	-11	/
CC(Oc1ccc2c3c(c(=O)oc2c1)CCCC3)C(=O)NCC1CCC(C(=O)O)CC1 (stereo unspecified)	5	6	2	-3	1	104
Cc1c(OCC(=O)N[C@@H](CSCc2ccccc2)C(=O)O)ccc2c3c(c(=O)oc12)CCC3	/	24*	2	13	-4	92
CN(C)S(=O)(=O)c1ccc(Cl)c(NC(=O)COC(=O)CCSc2ccccc2)c1	15	10	9	1	-8	109
CNC(=O)N(O)C1N(C)C(=O)N(Cc2ccccc2)C1(C)C (stereo unspecified)	0	3	2	-2	7	100
CCOc1ccccc1N(C)S(=O)(=O)c1ccc2c(c1)CCN2C(=O)CCC(=O)O	6	4	0	1	3	102
N#CCC(=O)Nc1ccc(C(=O)OCC(=O)NNC(=O)c2cccs2)cc1	1	-2	-9	13	/	107
CCC(CNc1cc(OC)cc2cccnc12)NC1CCCCC1 (stereo unspecified)	25*	5	13	-1	16	98
Cc1cnc(NS(=O)(=O)c2ccc(N)cc2)nc1-c1ccccc1O	/	/	/	/	/	107
CC1(C)CCN2CCC(C)(C)c3c(O)ccc1c32	17	8	11	-7	4	175
COc1ccc2cc(C(=O)COC(=O)COc3ccc4c(C)cc(=O)oc4c3)ccc2c1	3	0	-10	-6	1	69*
N#Cc1c(Cl)cccc1Oc1ccc(S(=O)(=O)Nc2ccccc2)cc1	26*	/	/	/	-11	97
O=c1cc(-c2ccccc2)[nH]n1-c1ccccc1	/	4	12	3	/	109
COc1cccc(CNC(=O)Cn2cc([N+](=O)[O-])cn2)c1	5	4	2	-3	-2	113
CCOC(=O)c1c(-c2ccc(-c3ccccc3)cc2)csc1NC(=O)C1C2CCC(O2)C1C(=O)O (stereo unspecified)	28*	-2	5	-3	-4	105
COc1cccc(C(=O)Nn2cnnc2)c1	-1	3	4	3	30*	82
SMILES	pPAFAH inh	PAFAH1B2 FP inh	PAFAH1B3 FP inh	PAFAH2 inh	M18AAP inhibitor	Pemphigus Ab inh
CC(NC(=O)CN(C)S(=O)(=O)c1cccc2nsnc12)c1ccccc1 (stereo unspecified)	2	31*	3	1	2	104
CS(=O)(=O)c1cnc(-c2ccccc2)nc1Sc1ccc(F)cc1	0	4	5	-4	10	64*
CSc1sccc1/C=C(/C#N)C(=O)c1ccco1	10	11	1	18	31*	110
Nc1ccc2cccc(O)c2c1	/	2	19	4	/	64*
Cc1ccccc1CN1C[C@H]2CON(C)[C@H]2C[C@H]1c1cccc(Br)c1	/	/	/	/	/	101
CC(=O)NNC(=S)NCCc1ccccc1	-1	8	1	11	30*	84
COCCn1c(SCCN2CCOCC2)nc2c1c(=O)[nH]c(=O)n2C	4	4	8	2	30*	100
CCCCC(O)(c1ccc(OC)cc1)C(CN1CCOCC1)c1ccccc1 (stereo unspecified)	-3	24*	9	-4	-8	104
COc1cc(OC)c(C2CC(=O)N3CN(c4ccc(C)cc4)CSC3=C2C#N)cc1OC (stereo unspecified)	12	5	-1	-4	31*	88
COC(=O)c1c[nH]n2c(=O)c(Cl)c(C)nc12	-1	3	-3	-4	-1	129
O=C(CCC1CCCN(C(=O)c2cccc(F)c2)C1)N1CCN(c2ccccn2)CC1 (stereo unspecified)	25*	2	8	-6	0	104
Cc1nc(N2CCOCC2)[nH]c(=O)c1C(O)C(Cl)(Cl)Cl (stereo unspecified)	4	-2	3	0	-6	98
N#CC1=C(N)NC(SCc2ccc(F)cc2)=C(C#N)C12CCCCC2	0	28*	-6	5	4	?
COc1ccc(N2CCN(C(=O)Cc3ccc(Br)cc3)CC2)cc1	-1	3	2	0	-6	98
CCOc1cc(/C=C2\C(=O)N(c3cccc(C(=O)O)c3)N=C2C(F)(F)F)ccc1OCC(=O)Nc1ccccc1OC	37*	/	/	/	-8	/
Cc1ccccc1OCCn1c(S(=O)(=O)O)nc2c(N)ncnc21	4	28*	45*	46*	-3	94
CC(C)(C)c1[nH]nc2c1C(Cc1ccccc1)C(C#N)=C(N)O2 (stereo unspecified)	-1	40*	4	1	-4	/
CCN1CCN(c2ccc(NC(=O)COc3ccccc3Cl)cc2)CC1	6	4	2	0	-2	85
CC(Oc1ccccc1)c1ccn[nH]1 (stereo unspecified)	-4	3	0	0	2	103
CN(CC(=O)Nc1ccccc1Cl)C(=O)CSc1nnc(-c2ccco2)n1C	-1	3	9	-2	/	99
C[C@@H]1CN([C@@H](C)CO)C(=O)c2cc(Br)cnc2O[C@H]1CN(C)C(=O)c1ccccc1F	/	/	/	/	/	100
COC(=O)c1ccc(OC(=O)/C=C/c2ccco2)cc1	5	6	6	26	2	103
Nc1nc2c(c(=O)[nH]1)C(c1cccc3ccccc13)C1=C(N2)c2ccccc2C1=O (stereo unspecified)	/	4	0	21	14	41*
Cc1ccc(S(=O)(=O)N2CCN(c3ccc(C(F)(F)F)cc3[N+](=O)[O-])CC2)cc1	3	7	2	-5	-2	67*
CC(C)(C)c1ccc(/C=C/C(=O)N2CCN(c3ncccn3)CC2)cc1	32*	6	12	4	-5	94
Cc1ccccc1NS(=O)(=O)c1ccc(C2CNC(=O)C2)cc1 (stereo unspecified)	33*	4	4	-1	-6	101

Screening data (PubChem BioAssay)
